High-throughput results (PubChem BioAssay)
DT40 TDP1 CPT: growth inhibition of DT40 Tdp1-/-;hTDP1 cells with camptothecin (screen for TDP1 inhibitors); chicken DT40 Tdp1-/-;hTDP1 cells + 20 nM CPT, ATP luminescence, 48 h; Potency, µM (highest dose often 46.2 µM), for the others: at the highest dose activity change, negative = growth inhibition, actives largely listed as inhibitors; 420,000 compounds, 12% hits; AID 686979; also: potency is read from the fitted curve at half-maximal effect; nearly all actives have a fitted effect of over 55% in size
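Chicken DT40 Tdp1-/- cells stably complemented with human TDP1 were seeded at 400 cells/well in medium containing 20 nM camptothecin, exposed to pin-transferred compounds, and grown at 37 °C for at least 48 hr. Viability was read as ATP luminescence.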
DT40 TDP1 no CPT: qHTS for Inhibitors of human tyrosyl-DNA phosphodiesterase 1 (TDP1): qHTS in cells in absence of CPT; DT40 Tdp1-/- hTDP1 cells, no CPT, ATP luminescence, 48 h; Potency, µM (series often up to 46.2 µM), without a hit: at the top dose activity change, negative = growth inhibition, hits mostly inhibitors; 420,000 compounds, 15% hits; AID 686978, 2013; also: potency is read from the fitted curve at half-maximal effect; nearly all actives have a fitted effect of over 55% in size
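Camptothecin absent (DMSO only). Human TDP1-complemented DT40 knockout cells, 400 cells/well, 37 °C for minimum 48 hr; ATP measured via CellTiter-Glo, 30 min dark incubation, luminescence.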
IL-1B inflam inh: blocks inflammasome-driven IL-1 beta release. 360,000 compounds, 4.7% hits. activity change, % at 57.5 µM. THP-1 LPS/ATP IL-1B secretion, AlphaLISA, 16 h; stronger effect = lower value. AID 743279; in the data active = activity change below about -50%; inconclusive = mostly about -30% to -49%
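THP-1 cells pretreated 1 hr with compounds (up to 57.5 uM final), then stimulated with LPS (250 ng/mL final) plus ATP (1.25 mM final); secreted IL-1B measured by AlphaLISA after 16 hr, decreased signal indicating inhibition.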
ELG1 DNA repair: ELG1-dependent DNA repair inhibition; AID 504467; HEK293T ELG1-luciferase reporter, luminescence, 16 h; DNA damage induced by 5-fluorouridine; 330,000 compounds, 2.3% hits; Potency, µM (titrated, usually from 46.1 µM), inactives show at the top dose activity change, negative = inhibition, actives largely listed as inhibitors; also: potency is read from the fitted curve at half-maximal effect; nearly all actives have a fitted effect of over 55% in size
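Luminescence from the luciferase reporter, measured 30 min after ONE-Glo reagent at room temperature, was the read-out. Beforehand, 2,000 cells per well were exposed for 16 hr at 37 °C to 5-fluorouridine together with compound or vehicle.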
RORgamma inh: inhibitors of mouse ROR gamma transcriptional activity; AID 2551; 310,000 compounds, 5.4% hits; Potency, µM (series often up to 53.6 µM), without a hit: at the highest dose activity change, negative = inhibition, usual class: inhibitors; P51450; Drosophila S2 Gal4-RORgamma UAS-luciferase reporter, 20 h; also: potency is read from the fitted curve at half-maximal effect; nearly all actives have a fitted effect of over 60% in size
Target sequence (P51450 whole entry, looked up, the tested form may be a part): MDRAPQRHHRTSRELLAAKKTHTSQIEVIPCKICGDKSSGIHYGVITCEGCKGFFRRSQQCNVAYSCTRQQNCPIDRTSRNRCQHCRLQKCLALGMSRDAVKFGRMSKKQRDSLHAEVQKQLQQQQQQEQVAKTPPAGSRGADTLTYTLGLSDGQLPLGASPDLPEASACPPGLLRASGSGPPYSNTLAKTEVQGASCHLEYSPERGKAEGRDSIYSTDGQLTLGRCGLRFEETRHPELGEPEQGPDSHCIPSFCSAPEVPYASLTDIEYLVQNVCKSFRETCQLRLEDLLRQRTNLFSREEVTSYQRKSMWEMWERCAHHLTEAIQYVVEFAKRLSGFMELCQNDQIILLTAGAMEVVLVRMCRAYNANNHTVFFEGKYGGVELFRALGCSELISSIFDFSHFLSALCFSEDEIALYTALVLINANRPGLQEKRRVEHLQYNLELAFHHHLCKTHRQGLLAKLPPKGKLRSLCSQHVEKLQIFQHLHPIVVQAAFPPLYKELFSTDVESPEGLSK
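Drosophila S2 cells stably expressing Gal4-DBD/mouse RORγ fusion under metallothionein promoter plus UAS-luciferase; compound 1 h, then 700 uM CuSO4 induction for 20 h at ambient temperature; inhibition read as reduced luminescence.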
Gal4-VP16 FLuc: inhibits Gal4-VP16 luciferase reporter, ROR gamma counter-screen. Drosophila S2 Gal4-VP16 UAS-luciferase, luminescence, 20 h. Potency, µM (titrated, usually from 53.6 µM), without a hit: at the top dose activity, negative = inhibition, actives largely listed as inhibitors. 310,000 compounds, 3.5% hits. AID 2546;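 also: Gal4-VP16 expression switched on by copper sulfate through the metallothionein promoter; potency is read from the fitted curve at half-maximal effect; nearly all actives have a fitted effect of over 50% in size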
The depositor's hits bear a star; u = inconclusive; x = no result given; [ ] = another dose, or the depositor's remark. Rows were chosen to be rich in hits. Some 21% of all compounds tested hit in one or more screens of this group. Unless noted, calls follow the shape of the dose curve; as a rule, active = well fitted curve in the direction sought with a large enough effect; inconclusive = small, poorly fitted or top-dose-only effect, or another doubt; inactive = no such curve, though single readings can be large; an effect the other way counts as inactive or inconclusive. % is scaled to controls: 0 for no effect and ±100 for the full control effect.

SMILES	DT40 TDP1 CPT	DT40 TDP1 no CPT	IL-1B inflam inh	ELG1 DNA repair	RORgamma inh	Gal4-VP16 FLuc
N#Cc1ccc(NC(=O)COCc2cc(-c3ccc(F)cc3)on2)cc1	u	20.6µM*	x	x	x	x
COc1ccccc1NC(=O)CSc1n[nH]c(-c2ccco2)n1	6.9%	-16.1%	8.5	x	x	x
O=C(Nc1ccc(Cl)cc1)c1nc[nH]c1C(=O)NCCCNC(=O)c1[nH]cnc1C(=O)Nc1ccc(Cl)cc1	x	x	x	2.59µM*	x	x
N=c1n(CCN2CCOCC2)c2ccccc2n1Cc1ccccc1Br	u	u	-27.7	-12.4%	-5.5%	-0.7%
CCOc1cccc(C(=O)Nc2nc3c(s2)CC(C(C)(C)C)CC3)c1 (stereo unspecified)	20.6µM*	20.6µM*	x	x	x	x
Cn1c(CNc2cccc(C(F)(F)F)c2)n[nH]c1=S	u	-2.9%	11.6	10.3%	u	-3.5%
COc1cccc(/C=C/c2nc(C#N)c(N3CCCCCC3)o2)c1	u	18.4µM*	x	x	x	x
Cc1nc(N2CCN(S(=O)(=O)c3ccc(Br)cc3)CC2)c2c(C)c(C)sc2n1	20.6µM*	u	21.3	u	41.3%	-3.1%
O=C(N/N=C/c1ccccc1O)C1SCCCS1	11.6µM*	6.51µM*	225.7	0.0%	0.794µM*	5.01µM*
OCC1OC(n2cnc3c(/C=C(\O)c4ccccc4)ncnc32)C(O)C1O (stereo unspecified)	1.3µM*	1.46µM*	-6.9	x	x	x
COc1cccc(/C=C2\SC(=O)N(CCC(=O)N3CCCCC3CCO)C2=O)c1 (stereo unspecified)	u	u	u	-18.6%	-23.3%	2.8%
CCn1c(/C=C/c2ccccc2C)nc2ccccc2c1=O	u	u	-9.2	u	-10.4%	1.3%
COc1cc(OC)cc(C(=O)NCC(=O)OCC(=O)Nc2ccc(C)c(S(=O)(=O)N3CCOCC3)c2)c1	-5.1%	0.9%	-13.0	5.4%	x	x
Cc1cnc(NC(=O)Nc2ccc(OCc3ccccc3)cc2)c(Br)c1	u	16.4µM*	-5.3	u	32.2%	-5.2%
CCCNC(=S)Nc1ccc(Nc2ccccc2)cc1	u	u	u	u	5.01µM*	15.8µM*
NC(=O)NC(N)=O	x	x	x	x	-17.8%	6.7%
C/C=C\C[C@@H](C)[C@@H](O)[C@H]1C(=O)N[C@@H](CC)C(=O)N(C)CC(=O)N(C)[C@@H](CC(C)C)C(=O)N[C@@H](C(C)C)C(=O)N(C)[C@@H](CC(C)C)C(=O)N[C@@H](C)C(=O)N[C@H](C)C(=O)N(C)[C@@H](CC(C)C)C(=O)N(C)[C@@H](CC(C)C)C(=O)N(C)[C@@H](C(C)C)C(=O)N1C	x	x	x	x	9.0%	-4.5%
COc1cccc(NC(=S)NCc2ccncc2)c1	-6.6%	-29.7%	0.7	-2.2%	1.5%	-10.3%
CC(C)(C)c1ccc(-c2csc(NC(=O)CN3C(=O)NC4(CCCCC4)C3=O)n2)cc1	10.3µM*	9.2µM*	-16.5	-7.3%	-19.2%	-12.4%
Cc1ccc(NC(=O)CCN2C(=O)c3ccccc3Sc3ncccc32)c(Cl)c1	18.4µM*	18.4µM*	x	x	x	x
CCOc1ccccc1CNC(=O)c1ccc(Cn2c(=O)c3cccn3c3cccnc32)cc1	-21.3%	0.3%	x	x	x	x
COC1=C(OC)C(=O)C(C/C=C(\C)CC/C=C(\C)CC/C=C(\C)CC/C=C(\C)CC/C=C(\C)CC/C=C(\C)CC/C=C(\C)CC/C=C(\C)CC/C=C(\C)CCC=C(C)C)=C(C)C1=O	5.6%	5.0%	x	x	1.0%	-6.2%
Cc1cc(C)c(C2=CC(=O)C[C@H](c3ccc4c(c3)OCO4)C2)c(C)c1	18.4µM*	u	8.2	u	x	x
CC(C)c1ccc(CN(C(=O)c2ccco2)C2CCS(=O)(=O)C2)cc1 (stereo unspecified)	-3.3%	-26.6%	7.2	1.1%	-1.0%	-19.7%
Cc1ccc(OCC(=O)Nc2ccc(OCc3cc(=O)n4cccc(C)c4n3)cc2)cc1C	-24.2%	-36.7%	x	x	x	x
SMILES	DT40 TDP1 CPT	DT40 TDP1 no CPT	IL-1B inflam inh	ELG1 DNA repair	RORgamma inh	Gal4-VP16 FLuc
Nc1cccc(Nc2ccccc2)c1	0.5%	1.5%	19.7	15.2%	15.0%	2.9%
COc1ccccc1-c1nc2ccccc2nc1-c1ccccc1	18.4µM*	u	17.4	-10.0%	3.1%	7.8%
CCOc1ccc(N(CC(=O)NC(C(C)C)C(C)C)S(=O)(=O)c2ccc(OC)c(OC)c2)cc1	u	23.1µM*	5.1	-12.6%	-40.2%	-5.5%
CCC1Oc2ccc(C)cc2N(CC(=O)NCCc2ccccc2)C1=O (stereo unspecified)	4.8%	-13.7%	x	x	x	x
COc1cccc(Nc2nc(C(N)C(C)C)cs2)n1 (stereo unspecified)	16.4µM*	23.1µM*	x	x	x	x
Cc1ccc(CNC(=O)c2sc3ncnc(N(C)C4CCCCC4)c3c2C)cc1	u	25.9µM*	x	x	x	x
C=CCOC(=O)C(C(C)=O)C(NC(=O)OC)c1ccc(Cl)cc1 (stereo unspecified)	x	x	x	x	2.8%[10 µM]	5.8%[10 µM]
COc1ccc(CN(C)C(=O)C(CCSC)NS(=O)(=O)c2ccc3c(c2)OCCO3)c(OC)c1OC (stereo unspecified)	u	u	-9.0	x	x	x
Cc1cccn2c(=O)c3cc(C(=O)NCc4ccco4)c(=N)n(C(C)C)c3nc12	-26.1%	-28.3%	-29.9	u	-7.6%	-6.5%
O=C(O)C(=Cc1ccccc1[N+](=O)[O-])c1ccc2c(c1)OCO2	-13.5%	u	44.4	x	x	x
Cc1ccc2oc(-c3ccc(C)c(NC(=O)COc4ccc(Cl)cc4)c3)nc2c1	-29.0%	-16.1%	x	x	x	x
COc1cccc(Nc2nc(C(N)CC(C)C)cs2)n1 (stereo unspecified)	16.4µM*	u	u	x	x	x
CCOC(=O)c1c(-c2ccc(OC)cc2)csc1NC(=O)C1CCCO1 (stereo unspecified)	u	u	-20.1	-15.5%	38.8%	-4.9%
Cc1ccc2nc(C)/c(=N\O)c(C)nc2c1	-0.1%	-4.6%	-14.5	u	11.2µM*	-1.8%
COc1ccc([C@@H]2CC=C(C(=O)O)[C@H](c3cccc(Cl)c3)N2S(=O)(=O)c2ccccc2C)cc1	-17.3%	-8.5%	38.3	u	x	x
N#CC(=C=[N-])c1nc2ccccc2nc1-[n+]1cccc(NC(=O)c2cccs2)c1	5.8µM*	6.51µM*	19.0	-3.8%	1.5%	-0.1%
CCCCCCCCCC(=O)O[C@H](CC(=O)O)C[N+](C)(C)C	1.7%	-3.1%	x	x	3.2%	4.8%
